In the supplement of paper PMC10338343:
± gives the standard deviation.

Tested on: MILI (PIWIL2) piRISC loaded with L1MC piRNA (26 nt)
Assay: pre-steady-state target cleavage rate (min^-1); guide: L1MC piRNA 5'p-UAACUAAAUACUAUGCAAGCUGUAGG; MIWI and MILI are mouse PIWI proteins and EfPiwi is from a freshwater sponge; tags in brackets are library labels; higher = faster piRNA-guided slicing of the target
Settings: auxiliary factor: 500 nM mouse GTSF1
Procedure: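 Cleave-'n-Seq: a library of target RNAs (target site embedded in constant flanks, ACAGCATTCCGCGTTAGTGATATCCG... 5' flank; DNA-blocked outside the site) at 0.1 nM was incubated with 1 nM active mouse MILI or MIWI piRISC (synthetic 5'-monophosphorylated piRNA guide) with or without 500 nM mouse GTSF1 at 33 °C for 1 min to 16 h. Uncleaved targets were sequenced and normalised to non-target controls, and the pooled three trials were fitted to a burst-and-steady-state model to give the pre-steady-state cleavage rate (min^-1; k3 is constrained to at most 1e-4). Sequence is the target site only; target names encode pairing extent (gX:gY) and contiguous / 1-mismatch / 2-mismatch / bulge geometry. Fits with R² ≤ 0 are excluded.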

Row | Sequence | pre-steady-state target cleavage rate
1 | UCCUGGAUGAGCUUGCAUAGAAUAUAGUUA | 0.0218 ± 0.0083
2 | UCCUGCUAAAGCUUGCAUAGUAUUUAGUUA | 0.177 ± 0.035
3 | UCCUCCUACAGCUUGCUAUGUAUUUAGUUA | 0.0502 ± 0.011
4 | UCCUGGUACAGCUUGCAUAGUAAUUUGUUA | 0.18 ± 0.05
5 | UCCUGGAACAGCUUGAAUAGUAUUUAGUUA | 0.243 ± 0.023
6 | UCCUCCUAGAGCAUGCAUAGUAUUUAGUUA | 0.2 ± 0.019
7 | UCCUGCUACAGGUUCCAUAGUAUUUAGUUA | 0.00943 ± 0.0066
8 | UCCUGCUACAGCUUGCAUAGUAUUAACAAA | 0.0401 ± 0.011
9 | UCCUGGAUGUCGUGGCAUAGUAUUUAGUUA | 0.0441 ± 0.011
10 | UCCUGGAUCAGCUUGCAAAGUAUUAAGUUA | 0.119 ± 0.011
11 | UCCUGGAUCAGGUUGCAUAGUAUUUAGUAA | 0.227 ± 0.016
12 | UCCUGCUGACAGCUUGCAUAGUAUUUAGUUA | 0.327 ± 0.025
13 | UCCUCCUACAGCAUGCUUAGUAUUUAGUUA | 0.206 ± 0.015
14 | UCCUCCUACAGCUGCAUAGUAUUUAGUUA | 0.275 ± 0.018
15 | UCCUGCAACAGCUUGCAUAGUAUAUAGUUA | 0.36 ± 0.038
16 | UCCUGGAUCAGCUUGCAUAGUAUUUAGCUA | 0.00534 ± 0.0036
17 | UCCUGGAACAGCAAGCAUAGUAUUUAGUUA | 0.275 ± 0.018
18 | UCCUCCUACAGCUUGCAUAGUAUUUAGGUUA | 0.251 ± 0.045
19 | UCCUGGAUGAGCUUGCAUAGUAUUAUAGUUA | 0.185 ± 0.022
20 | UCCUGCUACACGUUGCAUAGUAUUUAGUUA | 0.289 ± 0.026
21 | UCCUGGUACAGCUUGCAUAGCAUUUAGUUA | 0.117 ± 0.03
22 | UCCUGGAUCAGCUUGCAUAGUUUUUAGAAA | 0.0202 ± 0.0088
23 | UCCUGGAUGUCCUUGCAUAGUGUUUAGUUA | 0.0572 ± 0.012

Same assay, conditions: auxiliary factor: none (no GTSF1)

Row | Sequence | pre-steady-state target cleavage rate
24 | UCCUGGAUGUCGAACGUAUCUAUUUAGUCA | < 0.0001
25 | UCCUCCUACAGCUUGCUAUGUAUUUAGUUA | 0.00506 ± 0.0018
26 | UCCUGGAACAGCUUGAAUAGUAUUUAGUUA | 0.00657 ± 0.0025
27 | UCCUCCUAGAGCAUGCAUAGUAUUUAGUUA | 0.00564 ± 0.0018
28 | UCCUGGAUGUCGUGGCAUAGUAUUUAGUUA | 0.00558 ± 0.0029
29 | UCCUGGAUCAGCUUGCAAAGUAUUAAGUUA | 0.00698 ± 0.0025
30 | UCCUGGAUCAGGUUGCAUAGUAUUUAGUAA | 0.00858 ± 0.0024
31 | UCCUGCUGACAGCUUGCAUAGUAUUUAGUUA | 0.00993 ± 0.0029
32 | UCCUCCUACAGCAUGCUUAGUAUUUAGUUA | 0.00645 ± 0.0024
33 | UCCUCCUACAGCUGCAUAGUAUUUAGUUA | 0.00792 ± 0.0023
34 | UCCUGCAACAGCUUGCAUAGUAUAUAGUUA | 0.00582 ± 0.0026
35 | UCCUGGAACAGCAAGCAUAGUAUUUAGUUA | 0.00588 ± 0.0024
36 | UCCUCCUACAGCUUGCAUAGUAUUUAGGUUA | 0.00312 ± 0.0031
37 | UCCUGGAUGAGCUUGCAUAGUAUUAUAGUUA | 0.00494 ± 0.0026
38 | UCCUGCUACACGUUGCAUAGUAUUUAGUUA | 0.0118 ± 0.0026
39 | UCCUGGUACAGCUUGCAUAGCAUUUAGUUA | 0.00488 ± 0.0026
40 | UCCUGGAUGUCCUUGCAUAGUGUUUAGUUA | 0.00445 ± 0.0025
